From publication PMC11066047 come the findings set out here.

The target in assay [1] is Ribosome-associated molecular chaperone SSB1 (UniProt P11484). In words: cross-link between two proteins; affinity purification or IP with mass spectrometry; cross-linking mass spectrometry.
Assay [2] addresses 26S proteasome regulatory subunit 8 homolog (UniProt Q01939). Nature of the assay: cross-link between two proteins; cross-linking mass spectrometry.
Assay [3] concerns the target Large ribosomal subunit protein eL22A (UniProt P05749). Described as above.
The target of assay [4] is Large ribosomal subunit protein uL3 (UniProt P14126). The description is as above.
For assay [5], the target named is 26S proteasome regulatory subunit 4 homolog (UniProt P40327). The description is as above.
Chain of 26S proteasome regulatory subunit 4 homolog (P40327 whole entry): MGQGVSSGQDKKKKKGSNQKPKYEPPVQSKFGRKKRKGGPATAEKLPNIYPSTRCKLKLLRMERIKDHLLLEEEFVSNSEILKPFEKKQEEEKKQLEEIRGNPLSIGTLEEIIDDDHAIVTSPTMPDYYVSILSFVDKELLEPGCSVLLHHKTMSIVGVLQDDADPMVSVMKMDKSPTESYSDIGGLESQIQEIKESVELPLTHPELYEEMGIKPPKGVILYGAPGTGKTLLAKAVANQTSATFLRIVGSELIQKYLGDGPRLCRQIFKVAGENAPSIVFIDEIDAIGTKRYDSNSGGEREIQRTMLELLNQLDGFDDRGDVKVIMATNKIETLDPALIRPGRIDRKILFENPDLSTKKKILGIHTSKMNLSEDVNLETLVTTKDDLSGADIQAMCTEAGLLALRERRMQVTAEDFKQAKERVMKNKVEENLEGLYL
The target in assay [6] is 26S proteasome regulatory subunit 7 homolog (UniProt P33299). The description is as above.
In assay [7] the target is 26S proteasome regulatory subunit RPN9 (UniProt Q04062). The assay is described as above.
Chain of 26S proteasome regulatory subunit RPN9 (Q04062 whole entry): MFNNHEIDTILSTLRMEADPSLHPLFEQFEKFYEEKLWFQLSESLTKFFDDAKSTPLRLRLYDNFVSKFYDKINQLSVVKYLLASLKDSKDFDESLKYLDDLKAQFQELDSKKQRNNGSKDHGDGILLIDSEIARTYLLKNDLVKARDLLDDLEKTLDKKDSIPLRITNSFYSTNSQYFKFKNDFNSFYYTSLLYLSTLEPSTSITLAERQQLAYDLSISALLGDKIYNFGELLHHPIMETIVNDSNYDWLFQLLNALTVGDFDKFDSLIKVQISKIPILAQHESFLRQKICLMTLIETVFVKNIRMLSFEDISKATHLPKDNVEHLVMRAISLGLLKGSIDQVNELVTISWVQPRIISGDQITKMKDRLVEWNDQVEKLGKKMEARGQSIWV
For assay [8], the target named is ATP synthase subunit f, mitochondrial (UniProt Q06405). The description is as above.
Chain of ATP synthase subunit f, mitochondrial (Q06405 whole entry): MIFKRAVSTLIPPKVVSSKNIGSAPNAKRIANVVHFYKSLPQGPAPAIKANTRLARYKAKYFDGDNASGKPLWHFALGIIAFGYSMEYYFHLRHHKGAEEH
Assay [9] has as its target 26S proteasome regulatory subunit RPN3 (UniProt P40016). The assay is described as above.
The target of a further assay is Heat shock protein STI1 (UniProt P15705). Nature of the assay: cross-link between two proteins; affinity purification or IP with mass spectrometry; cross-linking mass spectrometry.
The target in assay [10] is Protein transport protein SSS1 (UniProt P35179). Described as above.
Chain of Protein transport protein SSS1 (P35179 whole entry): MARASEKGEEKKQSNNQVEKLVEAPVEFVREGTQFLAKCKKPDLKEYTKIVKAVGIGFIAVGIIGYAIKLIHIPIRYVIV
For the next assay, the target named is Elongation factor 3A (UniProt P16521). Described as above.
In assay [11] the target is Heat shock protein homolog SSE1 (UniProt P32589). In words: cross-link between two proteins.
Assay [12] has as its target Heat shock protein homolog SSE2 (UniProt P32590). Nature of the assay: cross-link between two proteins; affinity purification or IP with mass spectrometry; cross-linking mass spectrometry.
Assay [13] deals with Large ribosomal subunit protein eL21A (UniProt Q02753). The description is as above.
The target in assay [14] is Large ribosomal subunit protein eL8B (UniProt P29453). The description is as above.
In assay [15] the target is Large ribosomal subunit protein uL24B (UniProt P53221). The description is as above.
The target of assay [16] is Signal transduction protein MDG1 (UniProt P53885). The description is as above.
Assay [17] addresses Small ribosomal subunit protein eS1B (UniProt P23248). Described as above.
For assay [18], the target named is Small ribosomal subunit protein uS10 (UniProt P38701). The description is as above.
Assay [19] has as its target Small ribosomal subunit protein uS11B (UniProt P39516). The assay is described as above.
The target of assay [20] is ATP synthase subunit 4, mitochondrial (UniProt P05626). Nature of the assay: cross-link between two proteins; cross-linking mass spectrometry.
For assay [21], the target named is 26S proteasome regulatory subunit RPN2 (UniProt P32565). The assay is described as above.
The target of assay [22] is 2-isopropylmalate synthase 2, mitochondrial (UniProt Q12166). The description is as above.
For assay [23], the target named is ATP synthase subunit gamma, mitochondrial (UniProt P38077). The description is as above.
The target in assay [24] is ATP synthase subunit 5, mitochondrial (UniProt P09457). Described as above.
The target in assay [25] is ATP synthase subunit H, mitochondrial (UniProt Q12349). The assay is described as above.
Assay [26] addresses ATP synthase subunit d, mitochondrial (UniProt P30902). The assay is described as above.
Assay [27] addresses ATP-dependent RNA helicase DBP10 (UniProt Q12389). Described as above.
The target of assay [28] is ATP synthase subunit K, mitochondrial (UniProt P81451). Described as above.
The target of assay [29] is 26S proteasome subunit RPT4 (UniProt P53549). Described as above.
Chain of 26S proteasome subunit RPT4 (P53549 whole entry): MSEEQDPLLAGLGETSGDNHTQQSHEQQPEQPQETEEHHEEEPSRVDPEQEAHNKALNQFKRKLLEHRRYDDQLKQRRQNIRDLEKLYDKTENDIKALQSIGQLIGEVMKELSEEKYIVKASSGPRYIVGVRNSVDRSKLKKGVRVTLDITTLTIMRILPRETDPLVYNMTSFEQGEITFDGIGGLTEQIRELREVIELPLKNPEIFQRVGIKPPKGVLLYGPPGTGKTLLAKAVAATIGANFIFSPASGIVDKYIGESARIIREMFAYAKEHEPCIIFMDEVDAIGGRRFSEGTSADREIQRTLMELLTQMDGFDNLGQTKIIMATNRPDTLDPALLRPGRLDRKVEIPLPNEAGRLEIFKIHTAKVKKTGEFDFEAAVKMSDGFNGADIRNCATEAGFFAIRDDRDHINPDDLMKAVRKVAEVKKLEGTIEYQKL
In assay [30] the target is 26S proteasome regulatory subunit RPN7 (UniProt Q06103). The description is as above.
Assay [31] deals with ATP-dependent RNA helicase HAS1 (UniProt Q03532). The assay is described as above.
Chain of ATP-dependent RNA helicase HAS1 (Q03532 whole entry): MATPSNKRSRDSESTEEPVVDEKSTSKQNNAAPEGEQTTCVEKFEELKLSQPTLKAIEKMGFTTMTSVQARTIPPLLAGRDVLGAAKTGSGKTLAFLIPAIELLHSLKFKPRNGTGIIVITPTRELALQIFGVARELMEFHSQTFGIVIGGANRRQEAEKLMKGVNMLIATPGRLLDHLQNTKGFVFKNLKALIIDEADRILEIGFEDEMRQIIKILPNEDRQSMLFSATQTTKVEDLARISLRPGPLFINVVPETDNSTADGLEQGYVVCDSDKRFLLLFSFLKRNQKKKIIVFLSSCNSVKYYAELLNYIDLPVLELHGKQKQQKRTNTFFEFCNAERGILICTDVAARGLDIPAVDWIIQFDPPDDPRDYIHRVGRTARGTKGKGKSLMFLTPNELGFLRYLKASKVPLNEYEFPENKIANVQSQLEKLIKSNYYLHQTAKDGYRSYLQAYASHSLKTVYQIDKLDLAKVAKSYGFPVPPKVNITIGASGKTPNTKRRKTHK
The target of assay [32] is ATP-dependent molecular chaperone HSC82 (UniProt P15108). In words: cross-link between two proteins; affinity purification or IP with mass spectrometry; cross-linking mass spectrometry.
For assay [33], the target named is 26S proteasome regulatory subunit RPN8 (UniProt Q08723). Nature of the assay: cross-link between two proteins; cross-linking mass spectrometry.
Chain of 26S proteasome regulatory subunit RPN8 (Q08723 whole entry): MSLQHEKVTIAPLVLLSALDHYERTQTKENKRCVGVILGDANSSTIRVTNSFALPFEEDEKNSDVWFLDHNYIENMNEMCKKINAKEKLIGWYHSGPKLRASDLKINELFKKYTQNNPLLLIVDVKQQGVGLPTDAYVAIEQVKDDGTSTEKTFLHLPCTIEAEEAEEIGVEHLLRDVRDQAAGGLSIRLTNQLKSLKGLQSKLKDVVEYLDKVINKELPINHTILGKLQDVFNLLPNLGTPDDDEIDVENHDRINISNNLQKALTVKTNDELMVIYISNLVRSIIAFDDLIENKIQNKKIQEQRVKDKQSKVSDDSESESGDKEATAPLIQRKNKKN
Assay [34] concerns the target Large ribosomal subunit protein eL13B (UniProt P40212). The assay is described as above.
Assay [35] addresses Casein kinase II subunit beta (UniProt P43639). Described as above.
The target of assay [36] is Casein kinase II subunit beta' (UniProt P38930). The assay is described as above.
Assay [37] concerns the target Cytochrome b-c1 complex subunit 10, mitochondrial (UniProt P37299). The description is as above.
Assay [38] deals with Cytochrome b-c1 complex subunit 2, mitochondrial (UniProt P07257). The description is as above.
The target of assay [39] is Cytochrome c oxidase subunit 12, mitochondrial (UniProt Q01519). The description is as above.
Assay [40] deals with Cytochrome c oxidase subunit 5A, mitochondrial (UniProt P00424). The description is as above.
The target of assay [41] is Cytochrome c oxidase subunit 6, mitochondrial (UniProt P00427). The assay is described as above.
For assay [42], the target named is DNA-directed RNA polymerase II subunit RPB11 (UniProt P38902). Described as above.
Assay [43] deals with DNA-directed RNA polymerases I, II, and III subunit RPABC5 (UniProt P22139). The description is as above.
Chain of DNA-directed RNA polymerases I, II, and III subunit RPABC5 (P22139 whole entry): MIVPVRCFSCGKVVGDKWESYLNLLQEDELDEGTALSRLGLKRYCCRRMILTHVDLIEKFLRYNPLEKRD
Another assay addresses FK506-binding protein 4 (UniProt Q06205). The description is as above.
Assay [44] addresses H/ACA ribonucleoprotein complex subunit NOP10 (UniProt Q6Q547). Nature of the assay: cross-link between two proteins.

Chain of 26S proteasome regulatory subunit RPN3 (P40016 whole entry): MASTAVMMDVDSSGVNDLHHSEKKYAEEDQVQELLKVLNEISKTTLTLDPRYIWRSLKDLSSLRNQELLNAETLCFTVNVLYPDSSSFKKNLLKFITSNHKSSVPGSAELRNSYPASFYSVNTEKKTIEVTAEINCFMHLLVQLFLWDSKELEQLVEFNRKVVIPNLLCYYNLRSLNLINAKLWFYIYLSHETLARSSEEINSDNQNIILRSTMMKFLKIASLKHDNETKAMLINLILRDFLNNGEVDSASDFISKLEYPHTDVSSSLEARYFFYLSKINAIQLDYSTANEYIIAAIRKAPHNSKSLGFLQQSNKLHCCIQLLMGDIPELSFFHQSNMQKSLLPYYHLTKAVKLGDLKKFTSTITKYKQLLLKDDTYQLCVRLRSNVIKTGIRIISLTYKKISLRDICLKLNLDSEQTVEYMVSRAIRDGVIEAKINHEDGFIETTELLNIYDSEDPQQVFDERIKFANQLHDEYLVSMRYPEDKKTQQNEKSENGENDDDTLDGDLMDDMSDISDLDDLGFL
Chain of Ribosome-associated molecular chaperone SSB1 (P11484 whole entry): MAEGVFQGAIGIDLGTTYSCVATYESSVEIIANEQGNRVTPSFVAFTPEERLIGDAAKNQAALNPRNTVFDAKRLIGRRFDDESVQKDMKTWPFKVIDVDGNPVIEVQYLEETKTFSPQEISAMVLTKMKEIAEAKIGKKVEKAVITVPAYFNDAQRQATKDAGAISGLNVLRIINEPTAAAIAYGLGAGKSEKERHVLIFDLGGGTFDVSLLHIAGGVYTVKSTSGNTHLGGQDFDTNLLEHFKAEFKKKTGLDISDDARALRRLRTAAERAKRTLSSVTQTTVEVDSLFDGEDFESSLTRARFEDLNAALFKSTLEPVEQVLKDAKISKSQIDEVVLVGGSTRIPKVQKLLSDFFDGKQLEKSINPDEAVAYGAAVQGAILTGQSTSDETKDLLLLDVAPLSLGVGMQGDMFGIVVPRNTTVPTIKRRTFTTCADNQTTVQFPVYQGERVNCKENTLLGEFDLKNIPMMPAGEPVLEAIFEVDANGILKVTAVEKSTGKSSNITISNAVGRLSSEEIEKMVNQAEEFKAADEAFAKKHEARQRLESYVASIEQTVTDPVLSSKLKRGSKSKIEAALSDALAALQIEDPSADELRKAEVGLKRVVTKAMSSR
Chain of Ribosome-associated molecular chaperone SSB1, P11484 (P11484 whole entry): as above
Chain of 26S proteasome regulatory subunit 8 homolog (Q01939 whole entry): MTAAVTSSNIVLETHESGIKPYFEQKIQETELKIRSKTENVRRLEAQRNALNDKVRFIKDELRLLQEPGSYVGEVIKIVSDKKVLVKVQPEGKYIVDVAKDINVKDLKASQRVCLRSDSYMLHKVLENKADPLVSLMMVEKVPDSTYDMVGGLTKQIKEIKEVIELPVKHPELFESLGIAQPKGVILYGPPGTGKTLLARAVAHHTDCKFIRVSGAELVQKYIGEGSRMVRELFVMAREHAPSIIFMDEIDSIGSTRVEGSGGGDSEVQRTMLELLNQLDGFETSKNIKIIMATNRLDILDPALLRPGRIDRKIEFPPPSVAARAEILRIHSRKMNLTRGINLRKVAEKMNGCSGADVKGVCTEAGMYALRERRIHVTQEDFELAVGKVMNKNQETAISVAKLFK
Chain of Nucleolar protein 16, P40007 (P40007 whole entry): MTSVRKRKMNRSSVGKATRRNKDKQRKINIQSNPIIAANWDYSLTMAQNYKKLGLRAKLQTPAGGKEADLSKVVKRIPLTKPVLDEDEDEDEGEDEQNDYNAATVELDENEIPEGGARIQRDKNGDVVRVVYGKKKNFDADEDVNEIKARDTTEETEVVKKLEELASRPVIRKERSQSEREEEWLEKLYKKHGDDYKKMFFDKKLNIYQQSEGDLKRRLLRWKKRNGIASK
Chain of H/ACA ribonucleoprotein complex subunit NOP10 (Q6Q547 whole entry, one chain of several): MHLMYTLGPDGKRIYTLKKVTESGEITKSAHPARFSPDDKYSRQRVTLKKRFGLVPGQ

For the substance “Large ribosomal subunit protein uL29B, P0CX85”, the “listed as a hit” value in assay [1] is recorded as “yes”. Still for that read-out and setting: the value for “Polyadenylate-binding protein, cytoplasmic and nuclear, P04147” was “yes”.

For “26S proteasome regulatory subunit 4 homolog, P40327”, the “listed as a hit” value in assay [2] was “yes”. With “Large ribosomal subunit protein eL24A, P04449”, the “listed as a hit” value in assay [3], in [4] and in assay [1] was “yes” in each case.

For the substance Enolase 1, P00924, in assay [1], the “listed as a hit” value is “yes”. As for “26S proteasome regulatory subunit 6A, P33297”, the “listed as a hit” value in [5], in [6] and in [7] was “yes” throughout.

“ATP synthase subunit d, mitochondrial, P30902”: in [8], the “listed as a hit” value is reported as “yes”. “26S proteasome regulatory subunit RPN2, P32565”: the “listed as a hit” value in assay [5], in assay [2] and in assay [9] was “yes” throughout.

In the case of “ATP-dependent molecular chaperone HSC82, P15108”, the “listed as a hit” value with Heat shock protein STI1 is “yes”.

Turning to Protein transport protein SEC61, P32915, the “listed as a hit” value in [10] is “yes”. Consider “26S proteasome regulatory subunit 7 homolog, P33299”, for which, in [5], the “listed as a hit” value is given as “yes”.

With “Ribosome-associated molecular chaperone SSB1, P11484”, the “listed as a hit” value (with Elongation factor 3A; in assay [11]; in assay [12]; in assay [13]; in assay [14]; in assay [15]) was “yes” throughout. Moreover, the “listed as a hit” value in [16], in [17], in [18] and in assay [19] was “yes” throughout. Consider “ATP synthase subunit beta, mitochondrial, P00830”, for which the “listed as a hit” value in assay [20] is on record as “yes”. Regarding “26S proteasome regulatory subunit RPN13, O13563”, in [21], the “listed as a hit” value is “yes”. For the substance 2-isopropylmalate synthase, P06208, in assay [22], the “listed as a hit” value is given as “yes”. Turning to “ATP synthase subunit epsilon, mitochondrial, P21306”, in [23], the “listed as a hit” value is reported as “yes”. As for “ATP synthase subunit 4, mitochondrial, P05626”, the “listed as a hit” value in assay [24], in [25] and in assay [26] was “yes” throughout. As to Heat shock protein STI1, P15705, in [9], the “listed as a hit” value is given as “yes”. The same measure, in the same setting: the value for “26S proteasome regulatory subunit RPN12, P32496” was “yes”. For the substance “Ribosome biogenesis protein NSA2, P40078”, in [27], the “listed as a hit” value is listed as “yes”. Consider “ATP synthase subunit e, mitochondrial, P81449”, for which the “listed as a hit” value in [28] was “yes”.

Regarding Heat shock protein SSA2, P10592, the “listed as a hit” value in assay [1] was “yes”. On to “26S proteasome regulatory subunit 6B homolog, P33298”, for which the “listed as a hit” value in [9] and in assay [29] was “yes” each time. As to “26S proteasome complex subunit SEM1, O94742”, in [30], the “listed as a hit” value is reported as “yes”. In the case of “Proteasome-interacting protein CIC1, P38779”, the “listed as a hit” value in [31] is given as “yes”. As for “ATP-dependent molecular chaperone HSP82, P02829”, in assay [32], the “listed as a hit” value is given as “yes”. As for “26S proteasome regulatory subunit RPN10, P38886”, the “listed as a hit” value in assay [33] is “yes”. For “Ubiquitin C-terminal hydrolase RPN11, P43588”, the “listed as a hit” value in [2], in assay [33] and in assay [29] was “yes” in each case. Take Nucleolar protein 16, P40007: the “listed as a hit” value in assay [31] and in assay [34] was “yes” throughout. For Casein kinase II subunit alpha, P15790, the “listed as a hit” value in assay [35] is “yes”. As to Casein kinase II subunit alpha', P19454, the “listed as a hit” value in [36] was “yes”. “Cytochrome b-c1 complex subunit 2, mitochondrial, P07257”: the “listed as a hit” value in assay [37] was “yes”. As to “Cytochrome b-c1 complex subunit 1, mitochondrial, P07256”, the “listed as a hit” value in assay [38] is “yes”. For the substance “Respiratory supercomplex factor 2, mitochondrial, P53721”, the “listed as a hit” value in [39] was “yes”. In the case of “Cytochrome b-c1 complex subunit 6, mitochondrial, P00127”, in [40], the “listed as a hit” value was “yes”. “Cytochrome c oxidase subunit 5A, mitochondrial, P00424”: the “listed as a hit” value in assay [41] is “yes”. Regarding “DNA-directed RNA polymerase II subunit RPB3, P16370”, the “listed as a hit” value in [42] and in assay [43] was “yes” each time.

For the substance “DNA-directed RNA polymerase II subunit RPB2, P08518”, the “listed as a hit” value in [43] is “yes”. For “25S rRNA (cytosine(2870)-C(5))-methyltransferase, P40991”, the “listed as a hit” value in the assay with FK506-binding protein 4 was “yes”.

For “H/ACA ribonucleoprotein complex subunit CBF5, P33322”, the “listed as a hit” value in assay [44] is “yes”.
